Data on 17 compounds can be found in PubChem BioAssay.

The structures appear in SMILES notation. Active and inactive are the calls of the source. Unless noted, the rule behind the calls is not given here.

For assay [1], the system named is XIP peptide (Xip251-270) binding. The assay can be described thus: small-molecule binders of XIP peptide, primary screen, biochemical, small-molecule microarray, fluorescence 635/667 nm, 0.1 µg/mL protein (AID 1182). The conditions noted are these: fluorescent protein binding, 635 nm, higher = more signal, called active from +8 up or from −8 down.
Assay [2] deals with XIP peptide (Xip251-270). The assay can be described thus: small-molecule binders of XIP peptide, primary screen, biochemical, small-molecule microarray, fluorescence 635/667 nm, 0.5 µg/mL protein (AID 1183). The following applies: small-molecule microarray binding, fluorescence 635 nm; higher = more signal.
Assay [3] is described as follows: Plasmodium falciparum growth inhibition, primary screen, strain 3D7, DAPI fluorescence, 100 nL (AID 1184).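 Note: parasites grown inside human red blood cells in medium with human serum.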 The following applies: P. falciparum 3D7 growth, 3 d, higher = more signal.
Assay [4] has as its target Homeobox protein Hox-A13 (Mus musculus) (UniProt Q62424). The assay can be described thus: inhibitors of HoxA13-DNA binding, primary screen, biochemical, fluorescence polarization, labeled oligonucleotide (AID 1185). The following applies: 15 min, higher = more signal, called active from +8 up or from −8 down.
A short description of assay [5]: inhibitors of hydroxyurea-induced Chk1 phosphorylation, primary screen, imaging, HeLa, phospho-Chk1 antibody, percent positive cells (AID 1186). The conditions noted are these: hydroxyurea-induced phospho-Chk1 immunofluorescence imaging, higher = more signal.
Assay [6] is described as follows: inhibitors of hydroxyurea-induced Chk1 phosphorylation, primary screen, imaging, HeLa, phospho-Chk1 nuclear intensity (AID 1187). The following applies: hydroxyurea-induced phospho-Chk1 immunofluorescence imaging, higher = more signal.

Chain of Homeobox protein Hox-A13 (Mus musculus) (Q62424 whole entry, looked up): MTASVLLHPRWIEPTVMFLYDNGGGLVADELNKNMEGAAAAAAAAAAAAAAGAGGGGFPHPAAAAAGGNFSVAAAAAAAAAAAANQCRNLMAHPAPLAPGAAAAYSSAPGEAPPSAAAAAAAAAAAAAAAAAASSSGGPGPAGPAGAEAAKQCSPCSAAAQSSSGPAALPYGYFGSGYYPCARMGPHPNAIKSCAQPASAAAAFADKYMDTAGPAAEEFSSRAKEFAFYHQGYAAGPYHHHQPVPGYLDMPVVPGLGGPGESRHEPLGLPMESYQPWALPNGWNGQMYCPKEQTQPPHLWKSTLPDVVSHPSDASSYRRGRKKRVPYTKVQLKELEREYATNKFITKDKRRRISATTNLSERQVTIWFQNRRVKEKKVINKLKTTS

For `O=C(CS)NCCCCCCNC(=O)[C@H]1C[C@H]2C(=O)N3CCC[C@H]3C(=O)N2[C@H]1c1cccc(OCCO)c1`, the composite z-score in assay [1] is 0.517 (inactive); in assay [2], 0.773. The z-score was -0.0979 in assay [3], -3.15 (inactive) in assay [4], -0.188 (inactive) in assay [5] and -0.318 (inactive) in assay [6].
For `Cc1ccc([C@H]2[C@H](C(=O)O)[C@H](Sc3ccccc3)[C@@H](C(C)C)N2S(=O)(=O)c2ccc(C)cc2)cc1`, the composite z-score in assay [1] is 2.49 (inactive); in assay [2], 0.787. Moreover, the z-score in assay [3] was -0.619; in assay [4], -6 (inactive); in assay [5], 0.237 (inactive); in assay [6], -0.0069 (inactive).
Consider `COc1cc(CO)ccc1OC(C)=O`, for which the composite z-score in assay [1] was -0.152 (inactive); in assay [2], 0.383. The z-score in assay [3] is 0.186; in assay [4] it was 0.472 (inactive); in assay [5], -0.111 (inactive); in assay [6], 0.0389 (inactive).
Turning to `CN1CCC(CCCO)=CC1c1ccc(CN2CCCC2)cc1` (configuration not stated), the figures for the composite z-score in assay [1] and in assay [2] were 0.426 (inactive) and 0.506, respectively. Further, the z-score was -1.18 in assay [3], -2.07 (inactive) in assay [4], 0.56 (inactive) in assay [5] and 0.903 (inactive) in assay [6].
Consider `O=C1OCC=C[C@H]2OC34C=CCN(c5ccc6ccccc6c5)C(=O)[C@H]3N(CCCO)C(=O)[C@@H]4[C@@H]12` (some centres not stated), for which the results for the composite z-score in assay [1] and in assay [2] were 0.185 (inactive) and 1.03, respectively. Also, the z-score in assay [3] is -1.94; in assay [4], -2.03 (inactive); in assay [5], -0.114 (inactive); in assay [6], -0.226 (inactive).
For the compound `CC(C)(C)N1CC=CC23O[C@@H]4C=CCOC(=O)[C@@H]4[C@H]2C(=O)N(CCCCCO)[C@@H]3C1=O` (some centres not stated), the composite z-score in assay [1] was 0.295 (inactive); in assay [2] it was -1.13. In addition, the z-score in assay [3] was -0.366; in assay [4], -4.43 (inactive); in assay [5], 0.241 (inactive); in assay [6], -0.459 (inactive).
As to `Cc1ccc(S[C@]2(C(=O)NCCN3CCOCC3)CC(=O)N(Cc3cc(C(F)(F)F)cc(C(F)(F)F)c3)[C@@H]2c2ccc(CO)cc2I)cc1`, the composite z-score in assay [1] is 0.476 (inactive); in assay [2] it was 0.241. Also, the z-score in assay [3] was 0.439; in assay [4], -2.98 (inactive); in assay [5], -0.064 (inactive); in assay [6], -0.0538 (inactive).
`C=CC[C@@H](OC(=O)Nc1ccc(OC)cc1)c1ccc(O)c2ccccc12`: the composite z-score is 1.08 (inactive) in assay [1] and 0.737 in assay [2]. The z-score in assay [3] was -0.166; in assay [4], -0.5 (inactive); in assay [5] it was 0.311 (inactive); in assay [6] it was 0.626 (inactive).
Regarding `COc1ccc(CCN2C(=O)[C@@]3(Cc4ccccc42)c2ccccc2C(=O)N(Cc2ccccc2Cl)[C@H]3c2ccc(CO)cc2)cc1`, the composite z-score in assay [1] was -0.227 (inactive); in assay [2], 0.285. Further, the z-score in assay [3] is -1.37; in assay [4], -0.482 (inactive); in assay [5], -0.214 (inactive); in assay [6] it was -0.322 (inactive).
Consider `O=C(OCCF)C1=CCC(c2cccc(Cl)c2)O1` (configuration not stated), for which the composite z-score in assay [1] was -0.131 (inactive); in assay [2] it was 0.0075. Also, the z-score in assay [3] was 0.65; in assay [4] it was -0.701 (inactive); in assay [5], 0.0006 (inactive); in assay [6], 0.215 (inactive).
`C#CCN(C(/C=C/c1ccccc1)CO)C(C(=O)O)c1ccccc1` (configuration not stated): the composite z-score in assay [1] was 0.194 (inactive); in assay [2] it was -0.722. Further, the z-score in assay [3] is -2.23; in assay [4], 0.9 (inactive); in assay [5] it was 0.301 (inactive); in assay [6], 0.353 (inactive).
Take `O=C1O[C@@H](c2ccccc2)[C@@H](c2ccccc2)N2[C@@H](c3ccc(OCCO)cc3)[C@]3(C(=O)Nc4ccccc43)[C@@H](C(=O)Nc3nc4ccccc4s3)[C@H]12`: the composite z-score in assay [1] is 0.615 (inactive); in assay [2] it was 0.841. In addition, the z-score in assay [3] was -0.161; in assay [4] it was 2.18 (inactive); in assay [5] it was -0.469 (inactive); in assay [6], -0.781 (inactive).
In the case of `CCCCC(O)C1C=CC2C(=O)N(C3CCCCC3)C(=O)C2N1Nc1ccc(OC)cc1` (configuration not stated), the figures for the composite z-score in assay [1] and in assay [2] were 0.222 (inactive) and 0.808, respectively. In addition, the z-score was -0.265 in assay [3], -3.58 (inactive) in assay [4], 0.895 (inactive) in assay [5] and 0.719 (inactive) in assay [6].
Take `CCOC(=O)C[C@H]1[C@H](OC(=O)c2ccc(-c3ccccc3)cc2)[C@@H](NC(=O)c2ccc(-c3ccccc3)cc2)c2cc(OCCCO)ccc2N1C(=O)Cc1ccc(OC)cc1`: the values for the composite z-score in assay [1] and in assay [2] were -0.548 (inactive) and -0.057, respectively. In addition, the z-score in assay [3] was 0.555; in assay [4], -1.54 (inactive); in assay [5], -0.0323 (inactive); in assay [6], 0.107 (inactive).
Regarding `C=CCOC(=O)[C@H]1[C@@H]2C(=O)O[C@@H](c3ccccc3)[C@@H](c3ccccc3)N2[C@@H](c2ccc(OCCOC(=O)[C@@H]3C[C@@H]4C(=O)N5CCC[C@H]5C(=O)N4[C@@H]3c3ccc(O)cc3)cc2)[C@]12C(=O)Nc1ccccc12`, the composite z-score was 0.188 (inactive) in assay [1] and 0.838 in assay [2]. In addition, the z-score in assay [3] was -1.8; in assay [4] it was 1.28 (inactive); in assay [5], -0.788 (inactive); in assay [6], -0.507 (inactive).
For `N[C@@H](Cc1ccccc1)Cn1cc(-c2ccccc2)nn1`, the composite z-score in assay [1] was -0.259 (inactive); in assay [2] it was -0.533. Moreover, the z-score in assay [3] was 0.942; in assay [4], -0.823 (inactive); in assay [5], 0.201 (inactive); in assay [6], 0.117 (inactive).
With `[N-]=[N+]=NCc1ccccc1C[C@]1(C(=O)O)N=C(c2ccc(OCCCO)cc2)O[C@H]1c1ccccc1`, the composite z-score was 1.06 (inactive) in assay [1] and 0.228 in assay [2]. The z-score in assay [3] is -0.296; in assay [4], -5.85 (inactive); in assay [5], 0.109 (inactive); in assay [6] it was 0.0605 (inactive).
